Data taken from PubChem BioAssay AID651681 (Broad Institute, 2012).
Activity calls are given as the source filed them.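 The calls were made as follows: active = compound with fitted CDK2 half-maximal potency at or below twice its top tested dose; inconclusive = flat curve near 30 to 70% inhibition, or poor fit; inactive = the rest.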

Target: Cyclin-dependent kinase 2 (Homo sapiens) + Cyclin-A2 (Homo sapiens) (UniProt P20248+P24941)
Test: blockade of human CDK2 kinase activity – biochemical, dry powder, set 3, selectivity assay for Dyrk1A inhibitor project, dose response (AID 651681)
Conditions: CDK2/cyclin A ADP-Glo luminescence, histone H1 peptide; series mostly up to 10 µM

Cyclin-dependent kinase 2 (Homo sapiens) + Cyclin-A2 (Homo sapiens), sequence (P20248 whole entry, looked up, one chain of several): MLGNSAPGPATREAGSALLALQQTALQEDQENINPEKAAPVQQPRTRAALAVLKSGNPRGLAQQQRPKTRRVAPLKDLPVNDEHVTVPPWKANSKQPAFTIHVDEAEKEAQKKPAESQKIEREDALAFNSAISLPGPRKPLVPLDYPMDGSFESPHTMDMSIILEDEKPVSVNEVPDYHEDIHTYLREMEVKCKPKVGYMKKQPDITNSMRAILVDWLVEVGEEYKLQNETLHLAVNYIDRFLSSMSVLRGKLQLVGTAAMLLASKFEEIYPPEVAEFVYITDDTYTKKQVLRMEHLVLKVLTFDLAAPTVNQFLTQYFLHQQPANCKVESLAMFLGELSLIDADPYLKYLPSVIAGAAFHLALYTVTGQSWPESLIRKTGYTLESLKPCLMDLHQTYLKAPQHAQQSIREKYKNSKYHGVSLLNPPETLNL

outcome, inactive:
CN(CC(=O)Nc1nc2ccc(Cl)cc2s1)S(=O)(=O)c1ccc(C#N)cc1
COc1ccc(C2=Nn3c(nnc3-c3cccnc3)SC2)cc1
COc1ccc(-c2csc(NC(=O)CSCC(=O)N3CCCC3)n2)cc1
CC(C)n1cnc2cc(NCc3cccc4ccccc34)ccc21
COc1ccc(OC)c(C2=Nn3c(nnc3-c3ccncc3)SC2)c1
COc1ccc2nc(NC(=O)CN(C)S(=O)(=O)c3ccc(F)cc3)sc2c1
CN(CC(=O)Nc1nccs1)S(=O)(=O)c1ccc(Cl)cc1
COc1ccc(C2=Nn3c(nnc3-c3ccncc3)SC2)cc1
COc1ccc2c(Cl)c(C(=O)NC(C)C)sc2c1
C=CCn1cnc2scc(-c3ccc(OC)cc3)c2c1=O
COc1ccc2c(Cl)c(C(=O)NCc3cccnc3)sc2c1
Cc1sc(NC(=O)CSCc2ccccc2)nc1-c1ccccc1
CN(CC(=O)Nc1nc2ccccc2s1)S(=O)(=O)c1ccc(Cl)cc1
Clc1ccc(CSc2nc(Nc3ccc4c(c3)OCO4)c3ccccc3n2)cc1
CCCCN(c1nc2ccccc2s1)S(=O)(=O)c1ccc(Cl)cc1
CN(CC(=O)Nc1nc2ccccc2s1)S(=O)(=O)c1ccccc1
COc1ccc2nc(NC(=O)C3CCN(S(=O)(=O)c4cccc5nonc45)CC3)sc2c1
COc1ccc2c(Cl)c(C(N)=O)sc2c1
CN(CC(=O)Nc1nc2ccc(F)cc2s1)S(=O)(=O)c1ccc(Cl)cc1
COc1ccc2nc(NC(=O)C3CCCN(S(=O)(=O)c4cccc5cccnc45)C3)sc2c1 (configuration not stated)
Cc1ccc(S(=O)(=O)N(C)CC(=O)Nc2nc3ccccc3s2)cc1
COc1ccc(OC)c(C2=Nn3c(nnc3-c3ccccc3)SC2)c1
